Screening results from PubChem BioAssay.
PrP UTR inh: inhibition of PrP 5' UTR reporter expression. 340,000 tested, 0.35% active. AID 488862. inhibition, % (concentration not given with the values). cell-based PrP 5' UTR mRNA reporter, plate reader; in the data active = inhibition above about 52%
CCHF vOTU inh: CCHFV vOTU protease inhibition. 370,000 tested, 0.55% active. Pep-AMC fluorescence. AID 651958. inhibition, % at 11.5 µM; in the data active = inhibition above about 30%
PfHsp40 rescue: restores yeast growth despite PfHsp40 toxicity | growth rescue, % at 12.5 µM | S. cerevisiae expressing PfHsp40, growth rescue, ATP luminescence | 340,000 tested, 0.68% active; in the data active = growth rescue above about 28%, passing the limit was not always enough; inconclusive = no clear call, values can overlap the other calls;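 note: yeast W303a lacking pdr1 and pdr3 grown in galactose medium; growth measured after three days at 30 °C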
PrPC surface inh: cell surface PrPC inhibition, primary TR-FRET screen | P04156 | TR-FRET read-out | inhibition, % at 13.8 µM | 370,000 tested, 0.43% active | AID 720596; in the data active = inhibition above about 24%
Sa RN4220 lethal: kills Staphylococcus aureus RN4220; S. aureus RN4220 growth, OD600, 16 h; 330,000 tested, 0.33% active; inhibition, % (test concentration not listed); in the data active = inhibition above about 85%
ugtP null kill: compounds lethal to S. aureus RN4220 ugtP deletion mutant; OD600 growth, 16 h; growth inhibition, % (concentration not given with the values); 330,000 tested, 0.54% active; in the data active = growth inhibition above about 68%
Numbers stand for hits; n = inactive; u = inconclusive; x = not tested or not shown. This is a sample that favours compounds with a hit; in the whole collection about 2.1% have one here.

SMILES	PrP UTR inh	CCHF vOTU inh	PfHsp40 rescue	PrPC surface inh	Sa RN4220 lethal	ugtP null kill
Cc1cc(C)c2sc(NC(=O)c3ccc([N+](=O)[O-])o3)nc2c1	n	n	n	n	n	n
COc1ccc(CCN2C(=O)C=CC2=O)cc1OC	n	n	138	n	x	x
C#CCOCCOCCOCCNc1nc(N2CCN(C(=O)C(CCCCN)n3cc(C(N)CC(C)C)nn3)CC2)nc(N2CCN(C(=O)C(C(C)CC)n3cc(C(N)CO)nn3)CC2)n1 (stereo unspecified)	x	x	x	x	n	n
CCOC(=O)c1c(C)[nH]c(C(=O)OCC(=O)N(C)CC(=O)Nc2ccccc2Cl)c1C	n	n	n	n	x	x
Cc1nnc(N=c2ssnc2Cl)o1	n	n	362	n	x	x
CC1CC(C)CN(S(=O)(=O)c2ccc(C(=O)Nc3nnc(-c4cccs4)o3)cc2)C1 (stereo unspecified)	n	n	n	n	99.7	100.2
O=C(c1cccs1)N(Cc1ccco1)c1nc(-c2ccc(F)cc2)cs1	n	n	n	n	n	92
O=C(O)c1cc[c]([Hg][Cl])cc1	n	x	575	x	x	x
O=C(Nc1cc(Cl)ccc1-n1cncn1)c1ccco1	n	n	n	n	n	n
CCSc1nsc(NC(=O)Nc2ccccc2F)n1	n	n	n	n	n	n
Oc1ccc2ccccc2c1C=Nc1cc(C(F)(F)F)ccc1N1CCCC1	n	n	n	n	n	95
Cc1ccccc1NCC(=O)NN=C/C(Br)=C/c1ccccc1	x	x	x	x	n	n
CN1CCN(C(=O)C2=CC(c3ccc(C(F)(F)F)cc3)CC(OCCCCO)O2)CC1 (stereo unspecified)	x	x	x	x	n	n
CC1CCC[C@]2(CC(=O)c3cc(F)ccc3O2)C1 (stereo partly specified)	x	x	x	x	n	n
CC(C)(C)C(O)C(Oc1ccc(Cl)cc1)n1cncn1 (stereo unspecified)	n	n	141	n	n	n
CCN(CC)CCN1C(=O)/C(=C\c2ccc(Cl)c([N+](=O)[O-])c2)SC1=Nc1ccc(OC)cc1	n	n	n	n	n	92.9
CCOc1ccccc1CNc1ccc(O)cc1	n	48	n	n	n	n
CCOc1ccccc1NC(=S)NC(=O)c1ccco1	n	n	74.5	n	n	n
COc1ccc(C=Nn2c(SC)nnc(C(C)(C)C)c2=O)cc1OC	x	x	x	x	n	n
CCn1cc(C(=O)O)c(=O)c2cc(F)c(N3CCN(C(=S)NC(=O)c4ccc(OC)cc4)CC3)cc21	n	n	n	n	99	99
O=C(NCc1ccccn1)C(=O)NCC1OCCN1S(=O)(=O)c1ccc([N+](=O)[O-])cc1 (stereo unspecified)	n	n	107	n	n	n
COc1nc(Nc2nc3ccccc3c(=O)[nH]2)nc2ccc(C)cc12	n	n	n	n	100	100
CC1CCCC(C)N1N=Cc1ccc(C(=O)O)cc1 (stereo unspecified)	x	x	x	x	n	n
Cc1ccc(S(=O)(=O)NC2=C(N3CCN(Cc4ccccc4)CC3)C(=O)c3ccccc3C2=O)cc1	n	n	n	n	n	n
CCOC(=O)c1cc2ccc3ccccc3c2s1	n	n	n	n	n	88
SMILES	PrP UTR inh	CCHF vOTU inh	PfHsp40 rescue	PrPC surface inh	Sa RN4220 lethal	ugtP null kill
O=C(Nc1nnc(-c2cccs2)o1)c1cccc(C(F)(F)F)c1	n	n	n	n	99.7	100.0
COc1cc2[nH]cc(C(=O)NCCc3ccccc3)c(=O)c2cc1OC	n	n	n	n	n	n
Cc1noc(C)c1COc1ccc(C(=O)OC(C)C(=O)Nc2ccc(N3CCOCC3)cc2)cc1 (stereo unspecified)	n	n	67	n	n	n
C/C(=N/NC(=O)c1cc2ccccc2cc1O)c1ccco1	n	n	76.8	n	x	x
Cc1ccnc(NC(=O)CCCOc2cc(=O)n(C)c3ccccc23)c1	n	n	n	39.2	n	n
O=S(=O)(c1ccccc1)c1cnn(-c2ccccc2)c1-c1ccc(F)cc1	n	n	49.0	n	n	n
O=C(NNC(=O)c1ccc(NC(=O)c2ccccc2)cc1)c1ccc(F)cc1	n	n	n	n	n	n
Cc1c(C(=O)NCCSCc2ccc(F)cc2)cnn1-c1ccc(Cl)cc1	n	n	43.3	n	n	n
CCOC(=O)c1ccc(N2C(=O)CC(N(C)CCc3ccc(OC)c(OC)c3)C2=O)cc1 (stereo unspecified)	n	n	557.8	n	n	n
CCN1C(=NCCc2ccc(Br)cc2)NC(c2ccccc2)C(C(=O)OC)C1C (stereo unspecified)	x	x	x	x	n	n
CCC1=NN(C(=O)c2cccc(Br)c2)C(O)(c2ccc(Br)cc2)C1 (stereo unspecified)	n	n	91.2	n	n	n
COc1ccc(/C=N/Nc2nc3ccccc3[nH]2)cc1OC	n	n	75	n	x	x
CN(C)c1ccc(-c2ccc([C@H]3[C@@H]4C=CCC[C@@]4(C)C(=O)N3Cc3ccccc3)c(F)c2)cc1	n	n	n	n	x	x
Nc1nc(-c2ccc(-c3ccccc3)cc2)cs1	n	n	n	n	n	n
CNC(=O)CSc1nc(N)c2c3c(sc2n1)CCC3	x	n	n	n	n	n
O=C(Cc1ccc(Cl)cc1)Nc1ccc(-c2nnc(-c3ccco3)o2)cc1	n	n	n	n	n	n
CC(=Cc1ccc(C(=O)O)cc1)c1ccc2c(c1)C(C)(C)CCC2(C)C	x	x	x	x	n	98.8
NC(Cc1ccc(O)cc1)c1nnc(C(CCC(=O)O)NC(=O)C2CCNCC2)o1 (stereo unspecified)	x	x	x	x	n	n
Oc1cccc2ccc(Nc3ccccn3)nc12	n	n	240.1	n	n	n
O=C(NN=Cc1cccs1)c1cc(-c2ccc3ccccc3c2)n[nH]1	x	x	x	x	n	n
CNC(=S)NNC(=O)c1sccc1OCc1ccc(Cl)cc1Cl	n	n	n	n	n	n
O=S(=O)(Nc1nc2ccccc2nc1N1CCN(c2ccccn2)CC1)c1ccc(Cl)cc1	n	n	142.5	n	n	n
Cc1ccc(C(=O)CC(=O)c2cc(Cl)ccc2O)cc1	n	n	n	n	100	99
